Screening data deposited in PubChem BioAssay by National Center for Advancing Translational Sciences (NCATS).
ALDH1A1 block = inhibitors of human aldehyde dehydrogenase 1A1. Purified ALDH1A1, NADH fluorescence, propionaldehyde substrate. P00352. actives 7.3% (n = 220,000). Potency, µM (highest dose often 75.3 µM), actives largely listed as inhibitors; active = well fitted inhibition curve with a large enough effect, not every such curve was filed as active; inconclusive = small, poorly fitted or top-dose-only effect, or another doubt; inactive = no such curve, though single readings can be large or run the other way
Target sequence (P00352 whole entry, looked up): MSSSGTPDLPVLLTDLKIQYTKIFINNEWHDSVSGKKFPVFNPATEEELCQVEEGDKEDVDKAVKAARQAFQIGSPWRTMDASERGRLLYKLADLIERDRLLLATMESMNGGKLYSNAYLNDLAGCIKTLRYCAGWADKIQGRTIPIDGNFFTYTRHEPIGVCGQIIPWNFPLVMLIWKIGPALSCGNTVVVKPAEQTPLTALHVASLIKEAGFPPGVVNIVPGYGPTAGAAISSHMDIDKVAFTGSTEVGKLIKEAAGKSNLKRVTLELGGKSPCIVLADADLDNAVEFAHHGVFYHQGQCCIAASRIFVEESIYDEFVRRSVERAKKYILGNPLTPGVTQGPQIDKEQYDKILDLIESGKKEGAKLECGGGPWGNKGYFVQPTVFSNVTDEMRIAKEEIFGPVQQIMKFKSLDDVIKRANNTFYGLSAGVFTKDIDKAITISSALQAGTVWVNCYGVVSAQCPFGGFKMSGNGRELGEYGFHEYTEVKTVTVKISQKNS
HTT aggregate = mutant huntingtin aggregation inhibition | Potency, µM (top dose mostly 46.1 µM), usual class: inhibitors | actives 1.1% (n = 220,000) | PC12 HttQ103-GFP aggregates, Acumen cytometry, 40 h; note: nearly all actives have a fitted effect of over 60% in size
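Ecdysone-promoter PC12 model expressing HTT exon 1 Q103 fused to GFP, induced by tebufenozide at 100 nM final. Compounds titrated; aggregates sized 1–25 µm scored on a 488 nm laser cytometer.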
HPGD block = blocks human HPGD enzyme activity; AID 894; actives 4.3% (n = 150,000); P15428; purified HPGD, NADH fluorescence kinetic, PGE2 substrate; Potency, µM, most hits filed as inhibitors; active = well fitted inhibition curve with a large enough effect, not every such curve was filed as active; inconclusive = small, poorly fitted or top-dose-only effect, or another doubt; inactive = no such curve, though single readings can be large or run the other way
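20 nM HPGD preincubated 15 min at room temperature with compound in 50 mM Tris-HCl pH 8, 0.01% Tween 20. Started with 1 mM NAD+ and 30 uM prostaglandin E2; NADH fluorescence (360/450 nm) read 5 times over 30-s intervals, last minus first.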
KinaseGlo FLuc = Kinase-Glo luciferase inhibition (counter-screen). actives 0.28% (n = 200,000). Kinase-Glo luciferase, ATP luminescence, 8 min. Q27757. Potency, µM (series often up to 38.3 µM), most hits filed as inhibitors; note: nearly all actives have a fitted effect of over 60% in size
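Compound is pinned into ATP-containing buffer (10 uM ATP, imidazole pH 7.2, 7 mM MgCl2). Kinase-Glo luciferase reagent is then added. Light output is recorded following an 8-min room-temperature incubation.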
HTT cytoprotect = cytoprotection in Huntington HTT-Q103 PC12 cell model; PC12 HTT-Q103 induced, cytoprotection, ATP luminescence, 40 h; Potency, µM (series often up to 56.4 µM), hits mostly activators; actives 0.14% (n = 230,000); AID 1471; note: nearly all actives have a fitted effect of over 45% in size
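Readout: ATPlite luminescence (ATP level). Model: stable PC12, inducible Htt exon1 Q103-GFP. Inducer: tebufenozide, 100 nM final. Compounds: dose series. No G418 in medium.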
Lamin A splicing = modulators of lamin A splicing. HeLa LMNA splicing GFP/RFP minigene ratio, 48 h. Potency, µM (titrated, usually from 46.1 µM), most hits filed as inhibitors. actives 0.01% (n = 200,000). AID 1487; active = well fitted inhibition curve with a large enough effect in the signal ratio, with a control signal flat, not every such curve was filed as active; inconclusive = small, poorly fitted or top-dose-only effect, or effect the other way, or a change in a side signal; the % refers to the signal ratio
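Read-out is the ratio of GFP to DsRed2 object intensity, acquired by 488 nm laser-scanning cytometry on HeLa lamin A-EGFP minigene reporter cells. Compound incubation 48 hrs at 37 °C in Opti-MEM with 2% FBS; DMSO 0.5% final.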
Hits are given with their value; n = inactive; u = inconclusive; x = not tested or not shown; [ ] = remark or other dose. In the library only some 9% were active in any assay of this set; here they are far more common. Unless noted, calls come from the whole dose curve; as a rule, active = well fitted curve in the direction sought with a large enough effect; inconclusive = small, poorly fitted or top-dose-only effect, or another doubt; inactive = no such curve, though single readings can be large; an effect the other way counts as inactive or inconclusive.

SMILES | ALDH1A1 block | HTT aggregate | HPGD block | KinaseGlo FLuc | HTT cytoprotect | Lamin A splicing
COc1ccccc1CNC(=O)c1cccs1 | n | n | 16µM | n | n | n
COc1cccc(-c2nnc3sc(C4CCCCC4)nn23)c1 | u | 2µM | n | n | u | n
CN(C)c1ccc(C(=C2C=CC(=[N+](C)C)C=C2)c2c(O)c(S(=O)(=O)O)cc3cc(S(=O)(=O)O)ccc23)cc1 | 3.55µM | x | n | u | n[10 µM] | x
Cc1cc(S(=O)(=O)N2CCCC2)ccc1OCC(=O)NCc1ccco1 | 10µM | u | u | n | n | n
c1ccc(-c2nn3c(Cn4nnc5ccccc54)nnc3s2)nc1 | 3.2µM | n | 7.1µM | n | n | n
CN(C)c1nc(N/N=C/c2c[nH]c3ccccc23)nc(N2CCOCC2)n1 | 18.9µM | n | x | n | u | x
O=C(Cc1cccs1)N/N=C\c1ccc([N+](=O)[O-])s1 | 13µM | u | x | n | n | n
CCOc1cc(/C=N/NC(N)=O)cc(Br)c1OCC(=O)Nc1cccc2ccccc12 | n | n[9.22 µM] | n | n | n | n
Cc1sc(NC(=O)c2ccco2)nc1-c1ccccc1 | n | n | 14.1µM | n | n[10 µM] | n
O=C(COc1ccc(Br)cc1Cl)NC1CCCCC1 | n | n | 11.2µM | n | n[0.074 µM] | u
CCNc1ccc(S(=O)(=O)N(C)C)cc1NCC(=O)Nc1ccc(F)c(Cl)c1 | 25µM | n | n | n | n[10 µM] | u
COc1cc(O)c(C(=O)c2ccccc2)cc1O | n | x | 4.47µM | n | x | u
CCCCCCCSc1nnc(-c2ccccc2N)c(=O)[nH]1 | n | u | x | n | n | x
O=C(N/N=C\C=C\c1ccco1)c1cc(-c2ccc3ccccc3c2)n[nH]1 | n | n | 32µM | n | n[10 µM] | u
Cc1ccc(C(=O)CSc2nnnn2C(C)C)c(C)c1 | 28µM | n | n | n | n[10 µM] | n
Cc1cccn2c(=O)c(/C=N/O)c(N3CCCCC3)nc12 | u | n | 2µM | n | n | n
CC(C)NC(=O)c1ccccc1NC(=O)Cc1ccc(Cl)cc1 | n | u | n | n | n | n
Cc1[nH]nc(SCC(=O)N2CCCCCC2)c1[N+](=O)[O-] | u | n[9.22 µM] | x | n | n | n
COc1ccc2c(c1)CCC1=C2NC(=S)NC1c1ccc(N(C)C)cc1 (centres undefined) | 2.8µM | n[9.22 µM] | x | n | n[10 µM] | u
CCN(CC)c1ccc(CNc2nc3ccccc3n2C)cc1 | x | n[9.22 µM] | x | x | n[10 µM] | x
Cc1noc(NC(=O)c2ccc(Cl)c(Cl)c2)c1Cl | n | n | x | n | n | x
CN1CCN(CCCNC(=O)CCCOc2cc(=O)n(C)c3ccccc23)CC1 | n | n | n | n | n | n
CCCc1cnc(N2CCN(S(C)(=O)=O)CC2)nc1 | n | n[9.22 µM] | x | x | n[10 µM] | x
O=C(/C=C/c1ccccc1Cl)NCc1cccs1 | u | n | 14.1µM | n | n[10 µM] | n
CCOC(=O)/C(C#N)=C/c1cc2ccc(C)cc2nc1Cl | u | n | u | n | n[10 µM] | u
SMILES | ALDH1A1 block | HTT aggregate | HPGD block | KinaseGlo FLuc | HTT cytoprotect | Lamin A splicing
O=C(NCCCCc1ccccc1)C12CN(Cc3ccccc3)CC1C(c1cccc([N+](=O)[O-])c1)=NO2 (centres undefined) | u | n | n | n | n[10 µM] | n
Cc1ccccc1CSCC(=O)NC(=O)NCc1ccco1 | 25µM | n[9.22 µM] | n | n | n[10 µM] | n
O=C(NNC1=C(C(=O)C(F)(F)F)CCC1)c1ccc(Br)cc1 | n | 11.2µM | n | n | n | u
CCOC(=O)N1CCC(NC(=O)CCC(=O)N2CCOc3ccc(C)cc32)CC1 | u | n | x | x | n | n
COc1ccc(CN=C(Nc2ccccc2)SC2CC(=O)NC2=O)cc1 (centres undefined) | n | n[9.22 µM] | x | n | n[10 µM] | x
O=C1C2C(C(=O)N1/N=C/c1ccco1)C1C=CC2C12CC2 (centres undefined) | 10µM | n | n | n | n[10 µM] | n
CCOC(=O)c1c(-n2cnnn2)sc2c1CCCC2 | x | n[9.22 µM] | x | x | n[10 µM] | x
Cc1cc(C)nc(SCc2cc(=O)c(OC(=O)c3ccc(Cl)c([N+](=O)[O-])c3)co2)n1 | n | n | 11µM | n | n[10 µM] | n
CS(=O)(=O)N1CCN(c2ccccc2NC(=O)c2cccnc2Cl)CC1 | n | n[1.84 µM] | n | n | n | n
